The target in experiment [1] is Glutathione peroxidase 1 (Homo sapiens) (UniProt P07203). The experiment is described as follows: Primary qHTS Assay for Inhibitors of Recombinant Selenoprotein Glutathione Peroxidase 1 (GPX1) (AID 1845191). For activity, negative = inhibition: % is set by controls: 0 for no effect and ±100 for the full control effect. Note: nearly all actives have a fitted effect of over 65% in size. Put shortly: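 GR-coupled assay: compounds preincubated 30 min at room temperature with GPX1, then reaction started with CHP; final 10 nM GPX1, 1 mM GSH, 0.5 mM CHP, 0.5 mM NADPH, 100 nM GR, 0.01% BSA, pH 7.5 Tris buffer. NADPH fluorescence (340/450 nm) read at 0 and 15 min.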
In general terms: Quantitative high-throughput screening tests each substance at several concentrations.

In experiment [2] the target is Phospholipid hydroperoxide glutathione peroxidase GPX4 (Homo sapiens) (UniProt P36969). The experiment is described as follows: Primary qHTS Assay for Inhibitors of Recombinant Selenoprotein Glutathione Peroxidase 4 (GPX4) (AID 1845192). For activity change, negative = inhibition: series mostly up to about 50 µM; % is set by controls: 0 for no effect and ±100 for the full control effect. Note: nearly all actives have a fitted effect of over 65% in size. Put shortly: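 GR-coupled assay: recombinant GPX4 preincubated 30 min with compound at room temperature; final 200 nM GPX4, 1 mM GSH, 0.5 mM cumene hydroperoxide, 0.5 mM NADPH, 100 nM GR, 0.01% BSA, pH 7.5 Tris. NADPH fluorescence (340/450 nm) read at 0 and 15 min.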

In experiment [3] the target is Luciferin 4-monooxygenase (Photinus pyralis) (UniProt P08659). The experiment is described as follows: Primary firefly luciferase (FLuc) qHTS assay for identification of artifact compounds. (AID 1845220).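 For activity change, negative = inhibition: series mostly up to about 54 µM; plate controls were DMSO vehicle for no effect and no enzyme for full effect.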 Note: nearly all actives have a fitted effect of over 60% in size. Summed up:
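Titrated compounds were incubated 15 min at RT, protected from light, with luciferin and ATP at 10 uM; reaction started with 10 nM FLuc, luminescence imaged at 5 min, and concentration-response fitted by Hill equation.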

The nature of experiment [4]: Primary fluorescence-based thiol-reactive (MSTI) qHTS assay for identification of artifact compounds. (AID 1845221).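 For activity change, negative = thiol reactive: series mostly up to about 54 µM; thiol-reactive compounds lower the probe fluorescence signal.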 Note: nearly all actives have a fitted effect of over 65% in size. Note: potency is the fitted concentration of half-maximal effect. Put shortly: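 Thiol-reactive compounds detected by quenching of 4 uM MSTI fluorescence (525/598 nm) after 1 h room-temperature dark incubation in PBS pH 7.4, 2% DMSO. qHTS titration; percent inhibition Hill-fitted against Acetyl-MSTI/MSTI controls.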

The test system of experiment [5] is Nanoluciferase (engineered Oplophorus gracilirostris luciferase). In words: Primary Nanoluciferase (NLuc) qHTS assay for identification of artifact compounds. (AID 1845222).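 Note: NLuc secreted into diluted conditioned medium of S16 cells; series mostly up to about 54 µM; 0% = DMSO and -100% = no enzyme.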 Put shortly: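 qHTS format, against NLuc in S16 cell-conditioned medium. Nano-Glo substrate 1:100 was added after 15 min at room temperature. Luminescence was taken after a further 5 min.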

A short description of experiment [6]: Primary redox qHTS assay for identification of artifact compounds. (AID 1845223).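 Note: 0% = DMSO and 100% = reference compound.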 Summed up:
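Amplex Red (25 uM) and HRP (250 mU/mL) in HBSS, with compounds for 15 min, then 250 uM DTT for 30 min, room temperature, dark. Fluorescence 525/598 nm read; normalized to DMSO and 10 uM DA3003; Hill fit.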

Values without a mark were called inactive. Inconclusive results are not listed. Activity calls are given as the source filed them. Calls come from the whole dose curve; as a rule, active = well fitted curve in the direction sought with a large enough effect; inconclusive = small, poorly fitted or top-dose-only effect, or another doubt; inactive = no such curve, though single readings can be large; an effect the other way counts as inactive or inconclusive.

The values below come from PubChem BioAssay (NCATS).

Chain of Phospholipid hydroperoxide glutathione peroxidase GPX4 (Homo sapiens) (P36969 whole entry, looked up): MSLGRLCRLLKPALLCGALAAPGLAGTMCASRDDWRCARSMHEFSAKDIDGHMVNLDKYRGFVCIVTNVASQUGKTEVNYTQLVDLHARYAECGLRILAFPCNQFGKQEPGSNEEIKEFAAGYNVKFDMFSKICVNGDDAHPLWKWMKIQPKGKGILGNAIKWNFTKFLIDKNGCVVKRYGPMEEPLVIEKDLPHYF
Chain of Glutathione peroxidase 1 (Homo sapiens) (P07203 whole entry, looked up): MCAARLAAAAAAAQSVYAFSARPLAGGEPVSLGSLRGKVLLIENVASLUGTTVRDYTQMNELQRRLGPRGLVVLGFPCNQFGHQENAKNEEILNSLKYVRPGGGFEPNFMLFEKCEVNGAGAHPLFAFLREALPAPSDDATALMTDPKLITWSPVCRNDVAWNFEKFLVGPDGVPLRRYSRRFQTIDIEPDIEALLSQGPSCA

Take `C[C@@H]1O[C@@H](O[C@H]2[C@H](OC(=O)[C@]34CCC(C)(C)C[C@H]3C3=CCC5[C@@]6(C)C[C@H](O)[C@H](O[C@@H]7O[C@H](CO[C@@H]8OC[C@H](O)[C@H](O)[C@H]8O)[C@@H](O)[C@H](O)[C@H]7O)C(C)(C)C6CC[C@@]5(C)[C@]3(C)C[C@H]4O)OC[C@@H](O)[C@@H]2O)[C@H](O)[C@H](O[C@@H]2OC[C@](O)(CO)[C@H]2O)[C@H]1O[C@@H]1OC[C@H](O)[C@H](O[C@@H]2OC[C@@H](O)[C@H](O)[C@H]2O)[C@H]1O` (stereo partly specified): the outcome was “inactive [at 9.52 µM]” in experiment [1] and “inactive [at 11.6 µM]” in experiment [3]. Besides, in experiment [2], the activity change, negative = inhibition is -0.436% [at 9.73 µM]. Further, the activity change, negative = thiol reactive in experiment [4] is 452% [at 11.5 µM]. In experiment [5], the activity, negative = inhibition was 3.55% [at 11.6 µM]. For the same molecule, the redox activity (% of DA3003) in experiment [6] is 10.3% [at 11.5 µM].
Regarding `CC(=O)OC[C@@]12[C@H](O)C[C@@H](C)[C@]3(C[C@@H](c4ccoc4)OC3=O)[C@H]1C[C@H](O)C[C@]21CO1`, the Potency result in experiment [1], in experiment [2], in experiment [3], in experiment [4], in experiment [5] and in experiment [6] was “inactive” throughout.
With `C=C(C)[C@@H]1CC[C@](C)(O)[C@@H](OC(=O)c2ccccc2)C1`, the Potency result in experiment [1], in experiment [2], in experiment [3], in experiment [4], in experiment [5] and in experiment [6] was “inactive” throughout.
For `CC(=O)OCC1=C[C@H](O)[C@@H]2C(C(=O)O)=CO[C@@H](O[C@@H]3O[C@H](CO)[C@@H](O)[C@H](O)[C@H]3O)[C@H]12`, the Potency entry in experiment [1], in experiment [2], in experiment [3], in experiment [4], in experiment [5] and in experiment [6] was “inactive” each time.
As for `COc1c2c(c(C)c3c1C(=O)OC3)OC1(C)CC(O)C3(O)C(C)(C)OC(=O)CCC3(C)C1C2` (stereo unspecified), the Potency result in experiment [1], in experiment [2], in experiment [3], in experiment [4], in experiment [5] and in experiment [6] was “inactive” in each case.
For the molecule `Clc1ccc2c(c1)C1=NCCN1c1c(-c3noc(C4CC4)n3)ncn1-2`, the Potency result in experiment [1], in experiment [2], in experiment [3], in experiment [4], in experiment [5] and in experiment [6] was “inactive” each time.
On to `C[C@H]1CC[C@@]2(OC1)O[C@H]1CC3C4CC=C5C[C@H](O)C[C@@H](O[C@@H]6O[C@@H](C)[C@H](O)[C@@H](O)[C@H]6O[C@@H]6O[C@@H](C)[C@H](O)[C@@H](O)[C@H]6O)[C@]5(C)C4CC[C@]3(C)[C@H]1[C@@H]2C` (stereo partly specified), for which the Potency result in experiment [1], in experiment [2], in experiment [3], in experiment [4], in experiment [5] and in experiment [6] was “inactive” throughout.
On to `C[C@@]12C[C@]3(O)O[C@H](O1)[C@]1(COC(=O)c4ccccc4)[C@H]3C[C@@]12O[C@@H]1O[C@H](COC(=O)c2ccccc2)[C@@H](O)[C@H](O)[C@H]1O`, for which the Potency entry in experiment [1], in experiment [2], in experiment [3], in experiment [4], in experiment [5] and in experiment [6] was “inactive” in each case.
`CCNC(=O)[C@H]1O[C@H](n2cnc3c(NCC(c4ccccc4)c4ccccc4)nc(C(=O)NCCNC(=O)NC4CCN(c5ccccn5)CC4)nc32)[C@H](O)[C@@H]1O`: the Potency result in experiment [1], in experiment [2], in experiment [3], in experiment [4], in experiment [5] and in experiment [6] was “inactive” throughout.
As to `COc1cc([C@@H]2Oc3c(OC)cc(CCCO)cc3[C@@H]2CO[C@@H]2O[C@H](CO)[C@@H](O)[C@H](O)[C@H]2O)ccc1O`, the Potency entry in experiment [1], in experiment [2], in experiment [3], in experiment [5] and in experiment [6] was “inactive” in each case. The Potency in experiment [4] is 4.12 µM (active).
For the molecule `O=C(/C=C/c1ccc(O)c(O)c1)OCc1ccccc1O[C@@H]1O[C@H](CO)[C@@H](O)[C@H](O)[C@H]1O`, the Potency result in experiment [1], in experiment [2], in experiment [3], in experiment [5] and in experiment [6] was “inactive” throughout. Also, the Potency in experiment [4] was 0.922 µM (active).
For the molecule `C=C1C2=CC(O)C(C)C1(C)CC/C(C)=C/CCC1(C)OC1C2=O` (stereo unspecified), the Potency entry in experiment [1], in experiment [2], in experiment [3], in experiment [4], in experiment [5] and in experiment [6] was “inactive” in each case.
For the molecule `O=C(Nc1cccnn1)N1CCC(=Cc2cccc(Oc3ccc(C(F)(F)F)cn3)c2)CC1`, the Potency result in experiment [1], in experiment [2], in experiment [3], in experiment [4], in experiment [5] and in experiment [6] was “inactive” each time.
Consider `CCn1nnnc1NCc1ccc(C(C)C)cc1`, for which the Potency result in experiment [1], in experiment [2], in experiment [3], in experiment [4], in experiment [5] and in experiment [6] was “inactive” in each case.
Turning to `C[C@@H]1CC[C@]2(C)C(C[C@@H](O)[C@H](O)[C@]23CO3)[C@@]1(C)CCc1ccoc1` (stereo partly specified), the Potency entry in experiment [1], in experiment [2], in experiment [3], in experiment [4], in experiment [5] and in experiment [6] was “inactive” each time.
For the molecule `C=CC1C(O[C@@H]2O[C@H](CO)[C@@H](O)[C@H](O)[C@H]2O)OC=C(C(=O)OC)C1Cc1nccc2c1[nH]c1ccccc12` (stereo partly specified), the Potency result in experiment [1], in experiment [2], in experiment [3], in experiment [4], in experiment [5] and in experiment [6] was “inactive” in each case.
For the molecule `CN1C(=O)c2ccccc2-n2c(nc3ccccc3c2=O)/C1=C/c1ccccc1`, the Potency result in experiment [1], in experiment [2], in experiment [3], in experiment [4], in experiment [5] and in experiment [6] was “inactive” in each case.
For `CCC(CCO[C@@H]1O[C@H](CO[C@H]2OC[C@](O)(CO)[C@H]2O)[C@@H](O)[C@H](O)[C@H]1O)C(C)(C)O` (stereo partly specified), the Potency result in experiment [1], in experiment [2], in experiment [3], in experiment [4], in experiment [5] and in experiment [6] was “inactive” each time.
As to `CC1(O)CCC2C(C(=O)O)=COC(OC3OC(CO)C(O)C(O)C3OC(=O)/C=C/c3ccc(O)cc3)C21` (stereo unspecified), the Potency result in experiment [1], in experiment [2], in experiment [3], in experiment [5] and in experiment [6] was “inactive” throughout. In addition, the Potency in experiment [4] is 3.27 µM (active).
Regarding `C[C@@H](OC(=O)/C=C/c1ccc(O)cc1)C1=C[C@]2(C=C[C@@H]3C(C(=O)O)=CO[C@@H](O[C@@H]4O[C@H](CO[C@@H]5O[C@H](CO)[C@@H](O)[C@H](O)[C@H]5O)[C@@H](O)[C@H](O)[C@H]4O)[C@@H]32)OC1=O`, the Potency result in experiment [1], in experiment [2], in experiment [3], in experiment [5] and in experiment [6] was “inactive” throughout. Besides, the Potency in experiment [4] is 3.98 µM (active).
On to `C=C1C[C@]23C[C@H]1CC[C@H]2[C@]1(C)CCC[C@@]2(CO)C(=O)O[C@H]([C@H]21)[C@@H]3O`, for which the Potency result in experiment [1], in experiment [2], in experiment [3], in experiment [4], in experiment [5] and in experiment [6] was “inactive” in each case.
